Measurements reported in PubChem BioAssay (NCATS).
Inconclusive results are not listed. Where a call stands in place of a potency, no number is given. The source made the active and inactive calls. Calls follow the shape of the dose curve; as a rule, active = well fitted cell-killing curve with a large enough effect; inconclusive = small, poorly fitted or top-dose-only effect, or effect the other way; inactive = flat fitted curve, though single readings scatter.

System: CASKI
Test: Primary qHTS to identify gynecologic anti-cancer compounds using libraries of approved drugs and bioactive compounds (AID 1345084); also: nearly all actives have a fitted effect of over 55% in size
Conditions: Gynecologic cancer cell panel viability, ATPlite luminescence, 48 h; series mostly up to 57.5 µM
Summary of the method: (§1)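 Luminescence from the ATPlite ATP-monitoring reagent indicates viable cell number; lower signal means cytotoxicity. Cells received compound 16 h after seeding and were exposed for 48 h across five concentrations.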
Potency is read from the fitted curve at half-maximal effect.

SMILES	Potency	activity change, negative = cytotoxicity
Cc1ccc(-c2ncccn2)c(C(=O)N2C[C@H](COc3ccc(F)cn3)CC[C@H]2C)c1	inactive	
CC(=O)O[C@H]1CC(C)(C)CC2[C@]13CO[C@@]21CCC2[C@@]4(C)CC[C@H](O[C@@H]5OC[C@H](O[C@@H]6O[C@H](CO)[C@@H](O)[C@H](O)[C@H]6O[C@@H]6OC[C@@H](O)[C@H](O)[C@H]6O)[C@H](O)[C@H]5O[C@@H]5O[C@H](CO)[C@@H](O)[C@H](O)[C@H]5O)[C@@](C)(CO)C4CC[C@@]2(C)[C@]1(C)C[C@H]3O (some centres not stated)		-20.7% [at 11.6 µM] (inactive)
CCC(C)C(=O)OC1C(C)C2(O)C(C=C(CO)CC3(O)C(=O)C(C)=CC32)C2C(C)(C)C12OC(=O)C(C)C (configuration not stated)	inactive	
CC(C)NC(=O)N1CC[C@H](N=C2Nc3cc(F)ccc3N(CC(F)F)c3ccc(Cl)cc32)C1		-4.9% [at 11.6 µM] (inactive)
O=C(Nc1nnc(-c2ccc3c(c2)OCCO3)o1)C1CCCCC1	inactive	

System: Es-2
Test: as above
Conditions: Gynecologic cancer cell panel viability, ATPlite luminescence, 48 h; series mostly up to 57.5 µM
Summary of the method: as §1

SMILES	Potency	activity change, negative = cytotoxicity
N#Cc1ccc(COc2ccc(-c3cccc4nc(NC(=O)C5CC5)nn34)cc2)cn1	inactive	
CC(=O)O[C@H]1CC[C@]2(C)[C@H]3CC[C@]4(C)Oc5oc(C)cc(=O)c5C[C@H]4[C@]3(C)CC[C@H]2C1(C)C	inactive	
CC(=O)CC(=O)Nc1ccc(Cl)c(C(F)(F)F)c1	inactive	
CCn1c(=O)c(-c2ccc(-c3cncs3)cc2Cl)cc2cnc(Nc3ccc(N4CCN(C)CC4)cc3)nc21	inactive	
C=C(C)[C@@H]1CC=C(COC(=O)NC(=O)c2ncn3c(=O)n(C)nnc23)CC1	20 µM (active)	
C=C1C(=O)O[C@H]2CC(=C)[C@H]3CC[C@@](C)(O)[C@@H]3CC12 (some centres not stated)	inactive	
CC1(C)CN(C(=O)c2ccc(-c3cccc4nc(NC(=O)C5CC5)nn34)cc2)C1	inactive	
CC(C)c1cccc(C(C)C)c1NC(=O)Nc1ccc(Sc2ccc([N+](=O)[O-])cc2)cc1	inactive	
O=C(Nc1ccnc(NC(=O)C2CC2)c1)c1c(Cl)cccc1Cl	22.4 µM (active)	
FC(F)(F)c1ccccc1-c1cc(C(F)(F)F)c2nc(C3=NOC4(CCCCC4)C3)[nH]c2c1	inactive	
CCC(C)(OC(C)=O)C(=O)O[C@H]1[C@H](OC(C)=O)[C@]2(CO)[C@H](O)[C@H](O)[C@]3(C)C(=CCC4[C@@]5(C)CC[C@H](O[C@@H]6O[C@H](C(=O)O)[C@@H](O)[C@H](O[C@@H]7OC[C@H](O)[C@H](O[C@@H]8OC[C@H](O)[C@H](O)[C@H]8O)[C@H]7O)[C@H]6O[C@@H]6O[C@H](CO)[C@@H](O)[C@H](O)[C@H]6O)C(C)(C)C5CC[C@]43C)[C@@H]2CC1(C)C (some centres not stated)		-8.22% [at 6.55 µM] (inactive)
CC(NC(=O)Cc1cc(F)cc(F)c1)C(=O)NC1C(=O)N(C)c2ccccc2-c2ccccc21 (configuration not stated)	inactive	
COc1cc2ncnc(Oc3ccc(CC(=O)Nc4cnn(C(C)C)c4)cc3)c2cc1OC	inactive	
CC(C)(C)[C@H](NC(=O)c1ccc(N)c(Cl)c1)C(=O)N1CCC[C@H]1C(=O)N[C@H](C#N)CC(=O)O	inactive	
O=c1cc(N2CCOCC2)nc2c3ccccc3ccn12	inactive	
CCN(CC)C(=O)c1ccc(Nc2nc(OCC3CCCCC3)c3[nH]cnc3n2)cc1	inactive	
CC(CCC1(O)OC2CC3C4CC=C5CC(O[C@@H]6O[C@H](CO)[C@@H](O[C@@H]7O[C@@H](C)[C@H](O)[C@@H](O)[C@H]7O)[C@H](O)[C@H]6O[C@@H]6O[C@@H](C)[C@H](O)[C@@H](O)[C@H]6O)CCC5(C)C4CCC3(C)C2C1C)CO[C@@H]1O[C@H](CO)[C@@H](O)[C@H](O)[C@H]1O (some centres not stated)		4.17% [at 11.6 µM] (inactive)
Cc1ccc(-c2ncccn2)c(C(=O)N2C[C@H](COc3ccc(F)cn3)CC[C@H]2C)c1	inactive	
CC(C)NC(=O)N1CC[C@H](N=C2Nc3cc(F)ccc3N(CC(F)F)c3ccc(Cl)cc32)C1		5.14% [at 11.6 µM] (inactive)
O=C(Nc1nnc(-c2ccc3c(c2)OCCO3)o1)C1CCCCC1	inactive	

System: HeLa
Test: as above
Conditions: Gynecologic cancer cell panel viability, ATPlite luminescence, 48 h; series mostly up to 57.5 µM
Summary of the method: as §1

SMILES	Potency	activity change, negative = cytotoxicity
N#Cc1ccc(COc2ccc(-c3cccc4nc(NC(=O)C5CC5)nn34)cc2)cn1	inactive	
CC(=O)O[C@H]1CC[C@]2(C)[C@H]3CC[C@]4(C)Oc5oc(C)cc(=O)c5C[C@H]4[C@]3(C)CC[C@H]2C1(C)C	inactive	
CC(=O)CC(=O)Nc1ccc(Cl)c(C(F)(F)F)c1	inactive	
Cc1ccc(-c2c(C(=O)CCl)n(CCCO)c3ncnc(N)c23)cc1	inactive	
Nc1ncnc2c1c(-c1ccc(Oc3ccccc3)cc1)nn2[C@@H]1CCCNC1	inactive	
CC(C)(O)C1Cc2c(ccc(C(=O)CCc3ccccc3)c2O)O1 (configuration not stated)	10 µM (active)	
CCn1c(=O)c(-c2ccc(-c3cncs3)cc2Cl)cc2cnc(Nc3ccc(N4CCN(C)CC4)cc3)nc21	inactive	
C=C(C)[C@@H]1CC=C(COC(=O)NC(=O)c2ncn3c(=O)n(C)nnc23)CC1	31.6 µM (active)	
C=C1C(=O)O[C@H]2CC(=C)[C@H]3CC[C@@](C)(O)[C@@H]3CC12 (some centres not stated)	inactive	
CC1(C)CN(C(=O)c2ccc(-c3cccc4nc(NC(=O)C5CC5)nn34)cc2)C1	inactive	
CC(C)c1cccc(C(C)C)c1NC(=O)Nc1ccc(Sc2ccc([N+](=O)[O-])cc2)cc1	inactive	
O=C(Nc1ccnc(NC(=O)C2CC2)c1)c1c(Cl)cccc1Cl	17.8 µM (active)	
FC(F)(F)c1ccccc1-c1cc(C(F)(F)F)c2nc(C3=NOC4(CCCCC4)C3)[nH]c2c1	inactive	
CCC(C)(OC(C)=O)C(=O)O[C@H]1[C@H](OC(C)=O)[C@]2(CO)[C@H](O)[C@H](O)[C@]3(C)C(=CCC4[C@@]5(C)CC[C@H](O[C@@H]6O[C@H](C(=O)O)[C@@H](O)[C@H](O[C@@H]7OC[C@H](O)[C@H](O[C@@H]8OC[C@H](O)[C@H](O)[C@H]8O)[C@H]7O)[C@H]6O[C@@H]6O[C@H](CO)[C@@H](O)[C@H](O)[C@H]6O)C(C)(C)C5CC[C@]43C)[C@@H]2CC1(C)C (some centres not stated)		-8.59% [at 6.55 µM] (inactive)
CC(NC(=O)Cc1cc(F)cc(F)c1)C(=O)NC1C(=O)N(C)c2ccccc2-c2ccccc21 (configuration not stated)	inactive	
COc1cc2ncnc(Oc3ccc(CC(=O)Nc4cnn(C(C)C)c4)cc3)c2cc1OC	inactive	
C=C1C(=O)O[C@@H]2[C@H]3C(C)=CC(=O)C3=C(C)[C@@H](OC(=O)/C(C)=C\C)[C@H](O)[C@@H]12	inactive	
CC(C)(C)[C@H](NC(=O)c1ccc(N)c(Cl)c1)C(=O)N1CCC[C@H]1C(=O)N[C@H](C#N)CC(=O)O	inactive	
O=c1cc(N2CCOCC2)nc2c3ccccc3ccn12	inactive	
CCOC(=O)c1csc(Nc2ccc(Cl)cc2)n1	inactive	
CCN(CC)C(=O)c1ccc(Nc2nc(OCC3CCCCC3)c3[nH]cnc3n2)cc1	28.2 µM (active)	
CC(CCC1(O)OC2CC3C4CC=C5CC(O[C@@H]6O[C@H](CO)[C@@H](O[C@@H]7O[C@@H](C)[C@H](O)[C@@H](O)[C@H]7O)[C@H](O)[C@H]6O[C@@H]6O[C@@H](C)[C@H](O)[C@@H](O)[C@H]6O)CCC5(C)C4CCC3(C)C2C1C)CO[C@@H]1O[C@H](CO)[C@@H](O)[C@H](O)[C@H]1O (some centres not stated)		-7.05% [at 11.6 µM] (inactive)
Cc1ccc(-c2ncccn2)c(C(=O)N2C[C@H](COc3ccc(F)cn3)CC[C@H]2C)c1	inactive	
CC(=O)O[C@H]1CC(C)(C)CC2[C@]13CO[C@@]21CCC2[C@@]4(C)CC[C@H](O[C@@H]5OC[C@H](O[C@@H]6O[C@H](CO)[C@@H](O)[C@H](O)[C@H]6O[C@@H]6OC[C@@H](O)[C@H](O)[C@H]6O)[C@H](O)[C@H]5O[C@@H]5O[C@H](CO)[C@@H](O)[C@H](O)[C@H]5O)[C@@](C)(CO)C4CC[C@@]2(C)[C@]1(C)C[C@H]3O (some centres not stated)		-3.76% [at 11.6 µM] (inactive)
CCC(C)C(=O)OC1C(C)C2(O)C(C=C(CO)CC3(O)C(=O)C(C)=CC32)C2C(C)(C)C12OC(=O)C(C)C (configuration not stated)	inactive	
CC(C)NC(=O)N1CC[C@H](N=C2Nc3cc(F)ccc3N(CC(F)F)c3ccc(Cl)cc32)C1		-4.91% [at 11.6 µM] (inactive)
O=C(Nc1nnc(-c2ccc3c(c2)OCCO3)o1)C1CCCCC1	inactive	
